# Assay results reported in PubChem BioAssay AID1159580 (chemical genetic matrix, 2015).
# Hit rate of the full screen: of about 5,500 compounds, about 2,000 (36%) were called active. Roughly 18% stayed inconclusive and do not appear here. Some of the results follow. Values without a mark were called inactive. Rule as the data show it: active = normalized growth mostly below about 0.91 (no sharp cut-off); inconclusive = no clear call, values can overlap the other calls; inactive = mostly above about 0.92.
# Experiment: chemical genetic growth profiling, strain panel (AID 1159580);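 also: tested at 20 µM; growth read once vehicle control cultures reached saturation at 30 °C; 1 = growth at the plate median or of vehicle wells; lower values mean less growth of the strain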
# Settings: growth OD
compound,measurement,setting,value
N=C(N)c1ccc(OCCCCCOc2ccc(C(=N)N)cc2)cc1,normalized growth,"S. cerevisiae deletion strains, locus YJR043C, strain POL32, hits give low values",0.909
same,normalized growth,"S. cerevisiae deletion strains, locus YJR075W, strain HOC1, hits give low values",0.918
same,normalized growth,"S. cerevisiae deletion strains, locus YKL009W, strain mrt4, hits give low values",0.942
same,normalized growth,"S. cerevisiae deletion strains, locus YKL068W, hits give low values",0.92 (active)
same,normalized growth,"S. cerevisiae deletion strains, locus YKL085W, strain MDH1 (second series), hits give low values",0.936
same,normalized growth,"S. cerevisiae deletion strains, locus YKL085W, strain MDH1, hits give low values",0.936
same,normalized growth,"S. cerevisiae deletion strains, locus YKL160W, strain elf1, hits give low values",0.948
same,normalized growth,"S. cerevisiae deletion strains, locus YKL190W, strain CNB1, hits give low values",0.959
same,normalized growth,"S. cerevisiae deletion strains, locus YKR001C, strain vps1, hits give low values",0.952
same,normalized growth,"S. cerevisiae deletion strains, locus YKR026C, strain gcn3, hits give low values",0.967
same,normalized growth,"S. cerevisiae deletion strains, locus YKR091W, strain srl3, hits give low values",0.961
same,normalized growth,"S. cerevisiae deletion strains, locus YLL001W, strain dnm1, hits give low values",0.916
same,normalized growth,"S. cerevisiae deletion strains, locus YLL026W, hits give low values",0.97
same,normalized growth,"S. cerevisiae deletion strains, locus YLL041C, strain sdh2, hits give low values",0.974
same,normalized growth,"S. cerevisiae deletion strains, locus YLR027C, strain aat2, hits give low values",0.951
same,normalized growth,"S. cerevisiae deletion strains, locus YLR039C, strain RIC1, hits give low values",1.09
same,normalized growth,"S. cerevisiae deletion strains, locus YLR058C, strain SHM2, hits give low values",0.977
same,normalized growth,"S. cerevisiae deletion strains, locus YLR102C, strain apc9, hits give low values",0.939
same,normalized growth,"S. cerevisiae deletion strains, locus YLR221C, strain rsa3, hits give low values",0.958
same,normalized growth,"S. cerevisiae deletion strains, locus YLR258W, strain gsy2, hits give low values",0.963
same,normalized growth,"S. cerevisiae deletion strains, locus YLR262C, strain YPT6 (second series), hits give low values",0.988
same,normalized growth,"S. cerevisiae deletion strains, locus YLR262C, strain YPT6, hits give low values",1.11
same,normalized growth,"S. cerevisiae deletion strains, locus YLR268W, strain sec22, hits give low values",0.887
same,normalized growth,"S. cerevisiae deletion strains, locus YLR320W, strain mms22, hits give low values",0.89
same,normalized growth,"S. cerevisiae deletion strains, locus YLR330W, strain CHS5, hits give low values",0.999
same,normalized growth,"S. cerevisiae deletion strains, locus YLR342W, strain FKS1 (second series), hits give low values",0.89
same,normalized growth,"S. cerevisiae deletion strains, locus YLR342W, strain FKS1, hits give low values",0.958
same,normalized growth,"S. cerevisiae deletion strains, locus YLR357W, strain rsc2, hits give low values",0.979
same,normalized growth,"S. cerevisiae deletion strains, locus YLR370C, strain arc18, hits give low values",0.954
same,normalized growth,"S. cerevisiae deletion strains, locus YLR371W, strain rom2, hits give low values",0.929
same,normalized growth,"S. cerevisiae deletion strains, locus YLR384C, strain iki3, hits give low values",0.944
same,normalized growth,"S. cerevisiae deletion strains, locus YLR418C, strain cdc73, hits give low values",0.789 (active)
same,normalized growth,"S. cerevisiae deletion strains, locus YML016C, strain PPZ1, hits give low values",0.991
same,normalized growth,"S. cerevisiae deletion strains, locus YML032C, strain rad52, hits give low values",0.828 (active)
same,normalized growth,"S. cerevisiae deletion strains, locus YML120C, strain ndi1, hits give low values",0.956
same,normalized growth,"S. cerevisiae deletion strains, locus YML124C, strain tub3, hits give low values",0.943
same,normalized growth,"S. cerevisiae deletion strains, locus YMR058W, strain fet3, hits give low values",0.828 (active)
same,normalized growth,"S. cerevisiae deletion strains, locus YMR078C, strain ctf18, hits give low values",0.912
same,normalized growth,"S. cerevisiae deletion strains, locus YMR125W, strain sto1, hits give low values",0.949
same,normalized growth,"S. cerevisiae deletion strains, locus YMR129W, hits give low values",0.974
same,normalized growth,"S. cerevisiae deletion strains, locus YMR205C, strain PFK2, hits give low values",0.758 (active)
same,normalized growth,"S. cerevisiae deletion strains, locus YMR223W, strain ubp8, hits give low values",0.868 (active)
same,normalized growth,"S. cerevisiae deletion strains, locus YMR231W, strain pep5, hits give low values",0.965
same,normalized growth,"S. cerevisiae deletion strains, locus YMR263W, strain SAP30, hits give low values",0.93
same,normalized growth,"S. cerevisiae deletion strains, locus YMR307W, strain GAS1, hits give low values",0.554 (active)
same,normalized growth,"S. cerevisiae deletion strains, locus YNL067W, strain RPL9B, hits give low values",0.93
same,normalized growth,"S. cerevisiae deletion strains, locus YNL071W, strain lat1, hits give low values",0.957
same,normalized growth,"S. cerevisiae deletion strains, locus YNL128W, strain TEP1, hits give low values",0.926
same,normalized growth,"S. cerevisiae deletion strains, locus YNL153C, strain GIM3, hits give low values",0.958
same,normalized growth,"S. cerevisiae deletion strains, locus YNL209W, strain ssb2, hits give low values",0.948
same,normalized growth,"S. cerevisiae deletion strains, locus YNL233W, strain BNI4, hits give low values",0.927
same,normalized growth,"S. cerevisiae deletion strains, locus YNL248C, strain rpa49, hits give low values",0.955
same,normalized growth,"S. cerevisiae deletion strains, locus YNL250W, strain rad50, hits give low values",0.894 (active)
same,normalized growth,"S. cerevisiae deletion strains, locus YNL271C, strain bni1, hits give low values",0.929
same,normalized growth,"S. cerevisiae deletion strains, locus YNL298W, strain CLA4, hits give low values",0.931
same,normalized growth,"S. cerevisiae deletion strains, locus YNL307C, strain MCK1, hits give low values",0.811 (active)
same,normalized growth,"S. cerevisiae deletion strains, locus YNL322C, strain KRE1 (second series), hits give low values",0.918
same,normalized growth,"S. cerevisiae deletion strains, locus YNL322C, strain KRE1, hits give low values",0.972
same,normalized growth,"S. cerevisiae deletion strains, locus YNR049C, strain mso1, hits give low values",0.941
same,normalized growth,"S. cerevisiae deletion strains, locus YNR052C, strain pop2, hits give low values",0.823 (active)
same,normalized growth,"S. cerevisiae deletion strains, locus YOL006C, strain TOP1, hits give low values",1.11
same,normalized growth,"S. cerevisiae deletion strains, locus YOL012C, strain htz1",0.566
same,normalized growth,"S. cerevisiae deletion strains, locus YOL147C, strain pex11, hits give low values",0.939
same,normalized growth,"S. cerevisiae deletion strains, locus YOR001W, strain rrp6, hits give low values",0.94
same,normalized growth,"S. cerevisiae deletion strains, locus YOR061W, strain CKA2, hits give low values",0.964
same,normalized growth,"S. cerevisiae deletion strains, locus YOR069W, strain VPS5, hits give low values",0.964
same,normalized growth,"S. cerevisiae deletion strains, locus YOR070C, strain gyp1, hits give low values",0.97
same,normalized growth,"S. cerevisiae deletion strains, locus YOR080W, strain dia2, hits give low values",0.936
same,normalized growth,"S. cerevisiae deletion strains, locus YOR083W, strain WHI5, hits give low values",0.927
same,normalized growth,"S. cerevisiae deletion strains, locus YOR106W, strain vam3, hits give low values",0.997
same,normalized growth,"S. cerevisiae deletion strains, locus YOR136W, strain idh2, hits give low values",0.95
same,normalized growth,"S. cerevisiae deletion strains, locus YOR144C, strain elg1, hits give low values",0.921 (active)
same,normalized growth,"S. cerevisiae deletion strains, locus YOR184W, strain ser1, hits give low values",0.832 (active)
same,normalized growth,"S. cerevisiae deletion strains, locus YOR265W, strain rbl2, hits give low values",0.962
same,normalized growth,"S. cerevisiae deletion strains, locus YOR270C, strain vph1, hits give low values",1.17
same,normalized growth,"S. cerevisiae deletion strains, locus YOR290C, strain snf2, hits give low values",0.946
same,normalized growth,"S. cerevisiae deletion strains, locus YOR316C, strain cot1, hits give low values",0.943
same,normalized growth,"S. cerevisiae deletion strains, locus YPL051W, strain arl3, hits give low values",0.98
same,normalized growth,"S. cerevisiae deletion strains, locus YPL055C, strain LGE1, hits give low values",0.943
same,normalized growth,"S. cerevisiae deletion strains, locus YPL078C, strain atp4, hits give low values",1.03
same,normalized growth,"S. cerevisiae deletion strains, locus YPL106C, strain sse1, hits give low values",0.948
same,normalized growth,"S. cerevisiae deletion strains, locus YPL240C, strain hsp82, hits give low values",0.989
same,normalized growth,"S. cerevisiae deletion strains, locus YPL241C, strain CIN2, hits give low values",0.973
same,normalized growth,"S. cerevisiae deletion strains, locus YPR119W, strain clb2, hits give low values",0.934
same,normalized growth,"S. cerevisiae deletion strains, locus YPR141C, strain kar3, hits give low values",0.905 (active)
same,normalized growth,"S. cerevisiae deletion strains, locus YPR163C, strain tif3, hits give low values",0.901 (active)
same,normalized growth,"S. cerevisiae deletion strains, locus YPR167C, strain met16, hits give low values",0.944
same,normalized growth,"S. cerevisiae deletion strains, strain wtn01, hits give low values",0.891 (active)
same,normalized growth,"S. cerevisiae strains, strain wild type, hits give low values",0.94
